We go through 16 molecules from PubChem BioAssay (NCI).

The panel holds about 83,000 compounds, 20% with a hit somewhere; the sample as a whole holds those more often.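 The test compound was applied at a single concentration to cells in 96-well plates for 48 hours, and percent growth was recorded.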 Values without a mark were called inactive. The source made the active and inactive calls. How the source made its calls: active means growth percent below 10; inactive means the rest.

Test systems include T-47D breast; BT-549 breast; MDA-MB-435 melanoma; SW-620 colon; MCF7 breast; HCT-116 colon; HCC-2998 colon; KM12 colon.
Test in all cases: NCI-60 one-dose screen, 48 h (100 = growth as untreated, 0 = no growth, -100 = all killed)
Settings in all cases: 10 µM unless noted

For `COC1=CC(c2ccc[nH]2)=N/C1=C\c1[nH]c(C)c(C(=O)CCCCC(=O)Nc2ccccc2)c1C`, the growth was 63.9% with T-47D breast; 13.9% in the test with BT-549 breast; 17% in the test on MDA-MB-435 melanoma; -87.8% (active) with SW-620 colon; -85.7% (active) with MCF7 breast; -100% (active) in the test with HCT-116 colon. The growth is 55.6% in the test on HCC-2998 colon and -3.11% (active) in the test on KM12 colon.

For the molecule `CCOc1ccc(/C=C/C=N/NC(N)=S)cc1`, the growth was 38.2% with T-47D breast; 57.4% with BT-549 breast; 88.9% in the test on MDA-MB-435 melanoma; 87.2% with SW-620 colon; 43.5% in the test with MCF7 breast; 70.1% with HCT-116 colon. Further, the growth with HCC-2998 colon is 70.1%; in the test on KM12 colon it was 84%.

With `C=C1C(=O)O[C@H]2[C@H]1CC/C(Cn1cc(-c3ccccc3C(F)(F)F)nn1)=C\CC[C@@]1(C)O[C@@H]21`, the growth is -82.4% (active) in the test on T-47D breast; -60.4% (active) in the test with BT-549 breast; 4.12% (active) in the test on MDA-MB-435 melanoma; -62.9% (active) with SW-620 colon; -70.5% (active) in the test with MCF7 breast; -99.1% (active) with HCT-116 colon. Moreover, the growth in the test on HCC-2998 colon was -45.9% (active); in the test on KM12 colon, 36.5%.

With `COc1cc(Cn2c(SCC(=O)Nc3ccc(Cl)cc3)nc3ccccc3c2=O)cc(OC)c1OC`, the growth is 45.2% with T-47D breast; 75.1% in the test with BT-549 breast; 69.8% in the test with MDA-MB-435 melanoma; 77.7% in the test on SW-620 colon; 77.2% in the test on MCF7 breast; 35.6% in the test on HCT-116 colon. The values for the growth in the test on HCC-2998 colon and in the test with KM12 colon were 93.2% and 79.4%, respectively.

Take `COc1ccc2c(c1)C(C)Cc1c(N(C)C)ncnc1N2C` (stereo not drawn): the growth was 34.7% with T-47D breast; 17.7% in the test on BT-549 breast; -5.79% (active) in the test on MDA-MB-435 melanoma; 21.4% in the test on SW-620 colon; 19.5% with MCF7 breast; 23.7% in the test with HCT-116 colon. In addition, the growth is 74.6% with HCC-2998 colon and 23.6% with KM12 colon.

Turning to `CSc1ccccc1C#C/C=C\C#Cc1ccccc1N1CCCC1=O`, the growth was 63.2% in the test on T-47D breast; 69.7% in the test on BT-549 breast; 8.9% (active) with MDA-MB-435 melanoma; 26.9% in the test on SW-620 colon; 37.6% in the test on MCF7 breast; 34.4% with HCT-116 colon. Also, the growth is 50.2% with HCC-2998 colon and 44.4% with KM12 colon.

As to `COc1ccccc1OCC(=O)Nc1sc2c(c1C(N)=O)CCC2`, the growth in the test with T-47D breast is 62.5%; in the test on BT-549 breast it was 85.6%; in the test on MDA-MB-435 melanoma it was 78.9%; in the test on SW-620 colon it was 64.5%; in the test with MCF7 breast, 27.8%; in the test with HCT-116 colon, 63.1%. The growth is 58.8% in the test on HCC-2998 colon and 105% in the test with KM12 colon.

With `Cc1c(C(=O)NCc2ccccc2)[n+](=O)c2cc(F)ccc2n1[O-]`, the growth in the test on T-47D breast is 107%; with BT-549 breast, 121%; in the test on MDA-MB-435 melanoma it was 93.5%; with SW-620 colon, 107%; with MCF7 breast it was 97.1%; in the test on HCT-116 colon it was 97.9%. The growth in the test on HCC-2998 colon is 88.4%; in the test on KM12 colon, 111%.

As for `O=[N+]([O-])c1cccc(-c2cc(-c3cc(Br)ccc3O)[nH]n2)c1`, the growth with T-47D breast is 21.1%; with BT-549 breast it was 24.1%; with MDA-MB-435 melanoma, 13.5%; in the test on SW-620 colon, 28.1%; in the test with MCF7 breast it was 6.17% (active); with HCT-116 colon, 13.5%. Moreover, the growth with HCC-2998 colon is 43.7%; in the test on KM12 colon it was 12.5%.

Turning to `O=S(=O)(NCCCNc1nccc(-c2c(-c3ccc(O)cc3)nc3sccn23)n1)c1ccc(F)cc1`, the growth in the test with T-47D breast was -5.79% (active); with BT-549 breast, 14%; in the test with MDA-MB-435 melanoma, -17.9% (active); with SW-620 colon it was 9.69% (active); in the test with MCF7 breast it was 6.45% (active); in the test with HCT-116 colon, -40% (active). In addition, the growth in the test on HCC-2998 colon is -10.7% (active); with KM12 colon, 11.9%.

On to `CC/C(=C(\c1ccc(O)cc1)c1ccc(OCCN(C)CCN(C)C(=O)CCC(=O)c2c(C)[nH]c(/C=C3\N=C(c4ccc[nH]4)C=C3OC)c2C)cc1)c1ccccc1`, for which the growth in the test with T-47D breast was 69.3%; in the test on BT-549 breast, 103%; with MDA-MB-435 melanoma, 63.8%; in the test on SW-620 colon it was 66.2%; in the test on MCF7 breast, 34.3%; in the test on HCT-116 colon, 65.2%. The growth in the test on HCC-2998 colon was 92.2%; in the test on KM12 colon, 42.4%.

Consider `Cc1nc2scc(-c3ccccc3)n2c(=O)c1CCO`, for which the growth in the test on T-47D breast is 99.6%; in the test on BT-549 breast it was 116%; in the test with MDA-MB-435 melanoma it was 103%; with SW-620 colon, 101%; with MCF7 breast, 88.9%; with HCT-116 colon, 101%. Moreover, the values for the growth in the test on HCC-2998 colon and in the test on KM12 colon were 112% and 103%, respectively.

Take `COc1ccc(/C=C/c2cc(N3CCOCC3)c3cc(F)c(F)cc3n2)cc1OC`: the growth in the test on T-47D breast is 37.9%; in the test with BT-549 breast it was 45.2%; with MDA-MB-435 melanoma it was 51%; in the test on SW-620 colon, 45.8%; in the test with MCF7 breast, 22.1%; in the test on HCT-116 colon, 24.5%. Further, the growth with HCC-2998 colon was 29%; in the test with KM12 colon, 33.3%.

With `COc1cc(CNC(=O)CCSc2nc3ccccc3c(=O)n2Cc2cc(OC)c(OC)c(OC)c2)cc(OC)c1OC`, the growth with T-47D breast is 29.3%; in the test with BT-549 breast, 48.3%; in the test on MDA-MB-435 melanoma, -28.7% (active); in the test with SW-620 colon, 23.9%; with MCF7 breast it was 15.4%; in the test on HCT-116 colon it was 17%. The growth in the test with HCC-2998 colon was 86%; in the test on KM12 colon, 17.3%.

As to `c1cncc(CNc2ccccc2-c2nnc(Nc3ccc4c(c3)OCCO4)o2)c1`, the growth is 73.6% with T-47D breast; 16.6% in the test with BT-549 breast; -20.3% (active) in the test on MDA-MB-435 melanoma; 23.2% in the test with SW-620 colon; 20.9% with MCF7 breast; 9.5% (active) in the test with HCT-116 colon. The growth with HCC-2998 colon is 9.58% (active); in the test with KM12 colon it was 3.03% (active).

Consider `O=C(Nc1cccc(Cl)c1)c1cc([N+](=O)[O-])ccc1O`, for which the growth in the test on T-47D breast is 41.9%; in the test with BT-549 breast, 66.5%; with MDA-MB-435 melanoma, 60.4%; in the test on SW-620 colon it was 58.7%; in the test on MCF7 breast, 42.9%; in the test with HCT-116 colon it was 45.9%. In addition, the growth is 29.2% in the test with HCC-2998 colon and 43.1% with KM12 colon.
